Measurements taken from the supplement of paper PMC12494721.
Where a name gives a salt, the structure may show the parent alone.

How the values were obtained:
Conditions in all cases: 20 µM; incubation time: 27 h, anaerobic, 37 °C;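 for the amine columns active = adjusted P below 0.05 in both replicates with a change the same way and a mean fold change under 0.8 or over 1.25; inactive = the rest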
[1] = test system: Clostridium sporogenes DSM 1664; assay: growth (OD595) fold change vs plate DMSO controls (fold change (ratio)); higher = more growth
Summary of the method: (§1)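 The reported measure is growth: the fold change against the median of DMSO controls on the plate. Absorbance at 595 nm from anaerobic 96-well mGAM cultures grown for 27 h at 37 °C was blank-subtracted, corrected for background with 20 µM compound solutions in water, and converted to OD with a calibration factor of 5. Fold changes above 1.5 appear as NA, and values are the mean of 2 biological replicates.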

Escherichia coli IAI1 [2] = assay: as above
Summary of the method: as §1

[3] = test system: Klebsiella aerogenes DSM 30053; assay: as above
Summary of the method: as §1

[4] = test system: Ruminococcus gnavus DSM 108212; assay: as above
Summary of the method: as §1

[5] = test system: Klebsiella aerogenes DSM 30053; assay: fold change of Histamine concentration vs plate DMSO controls (fold change (ratio)); higher = more amine produced, active = hit call of the paper (significant change in both replicates, either direction)
Summary of the method: (§2)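 Each value is the fold change relative to DMSO-only wells on the same plate. Four gut bacterial strains were grown anaerobically in mGAM at 37 °C for 27 h in 80 µL wells, starting at OD 0.1 before a 1:1 dilution, with compounds at 20 µM final (sweeteners 50 µM). Whole cultures were extracted with cold acetonitrile/methanol containing 0.1% formic acid, centrifuged, and amines were quantified by LC–triple-quadrupole MS (dynamic MRM) against external calibration curves with within-batch drift correction. Values are means of 2 biological replicates.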

[6] = test system: Clostridium sporogenes DSM 1664; assay: fold change of Tryptamine concentration vs plate DMSO controls (fold change (ratio)); higher = more amine produced, active = hit call of the paper (significant change in both replicates, either direction)
Summary of the method: as §2

[7] = test system: Ruminococcus gnavus DSM 108212; assay: as above
Summary of the method: as §2

Escherichia coli IAI1 [8] = assay: fold change of Putrescine concentration vs plate DMSO controls (fold change (ratio)); higher = more amine produced, active = hit call of the paper (significant change in both replicates, either direction)
Summary of the method: as §2

[9] = test system: Klebsiella aerogenes DSM 30053; assay: as above
Summary of the method: as §2

Escherichia coli IAI1 [10] = assay: fold change of Cadaverine concentration vs plate DMSO controls (fold change (ratio)); higher = more amine produced, active = hit call of the paper (significant change in both replicates, either direction)
Summary of the method: as §2

[11] = test system: Klebsiella aerogenes DSM 30053; assay: as above
Summary of the method: as §2

[12] = test system: Ruminococcus gnavus DSM 108212; assay: fold change of 2-Phenylethylamine concentration vs plate DMSO controls (fold change (ratio)); higher = more amine produced, active = hit call of the paper (significant change in both replicates, either direction)
Summary of the method: as §2

CC(C)(N)Cc1ccccc1 [Phentermine hydrochloride]
growth [1]: 0.937
growth (Escherichia coli IAI1 [2]): 0.981
growth [3]: 1.24
growth [4]: 0.221
fold change of Histamine concentration [5]: 0.896 (inactive)
fold change of Tryptamine concentration [6]: 1.03 (inactive)
fold change of Tryptamine concentration [7]: 0.176 (active)
fold change of Putrescine concentration (Escherichia coli IAI1 [8]): 0.983 (inactive)
fold change of Putrescine concentration [9]: 1.01 (inactive)
fold change of Cadaverine concentration (Escherichia coli IAI1 [10]): 1.05 (inactive)
fold change of Cadaverine concentration [11]: 1.05 (inactive)
fold change of 2-Phenylethylamine concentration [12]: 0.213 (active)

Oc1ccc(C(c2ccc(O)cc2)(C(F)(F)F)C(F)(F)F)cc1 [Bisphenol AF]
growth [1]: 1.04
growth (Escherichia coli IAI1 [2]): 1.07
growth [3]: 0.956
growth [4]: 0.983
fold change of Histamine concentration [5]: 1.08 (inactive)
fold change of Tryptamine concentration [6]: 0.718 (inactive)
fold change of Tryptamine concentration [7]: 0.717 (active)
fold change of Putrescine concentration (Escherichia coli IAI1 [8]): 1.01 (inactive)
fold change of Putrescine concentration [9]: 0.989 (inactive)
fold change of Cadaverine concentration (Escherichia coli IAI1 [10]): 1.03 (inactive)
fold change of Cadaverine concentration [11]: 0.99 (inactive)
fold change of 2-Phenylethylamine concentration [12]: 0.723 (inactive)

CC(C)[N+](C)(CCC(C(N)=O)(c1ccccc1)c1ccccc1)C(C)C [Isopropamide iodide]
growth [1]: 1.04
growth (Escherichia coli IAI1 [2]): 1.09
growth [3]: 0.982
growth [4]: 1.39
fold change of Histamine concentration [5]: 1.01 (inactive)
fold change of Tryptamine concentration [6]: 0.99 (inactive)
fold change of Tryptamine concentration [7]: 0.909 (inactive)
fold change of Putrescine concentration (Escherichia coli IAI1 [8]): 1.24 (inactive)
fold change of Putrescine concentration [9]: 1.01 (inactive)
fold change of Cadaverine concentration (Escherichia coli IAI1 [10]): 0.936 (inactive)
fold change of Cadaverine concentration [11]: 0.997 (inactive)
fold change of 2-Phenylethylamine concentration [12]: 0.834 (inactive)

NC(=O)CN1CC(O)CC1=O (stereo not drawn) [Oxiracetam]
growth [1]: 0.902
growth (Escherichia coli IAI1 [2]): 0.994
growth [3]: 0.98
growth [4]: 0.915
fold change of Histamine concentration [5]: 1 (inactive)
fold change of Tryptamine concentration [6]: 1.14 (inactive)
fold change of Tryptamine concentration [7]: 1.1 (inactive)
fold change of Putrescine concentration (Escherichia coli IAI1 [8]): 0.941 (inactive)
fold change of Putrescine concentration [9]: 0.865 (inactive)
fold change of Cadaverine concentration (Escherichia coli IAI1 [10]): 0.876 (inactive)
fold change of Cadaverine concentration [11]: 1.07 (inactive)
fold change of 2-Phenylethylamine concentration [12]: 1.14 (inactive)

CCOP(=S)(OCC)Oc1nc(Cl)c(Cl)cc1Cl
growth [1]: 1.13
growth (Escherichia coli IAI1 [2]): 0.998
growth [3]: 1.04
growth [4]: 0.945
fold change of Histamine concentration [5]: 0.882 (inactive)
fold change of Tryptamine concentration [6]: 1.01 (inactive)
fold change of Tryptamine concentration [7]: 0.936 (inactive)
fold change of Putrescine concentration (Escherichia coli IAI1 [8]): 0.986 (inactive)
fold change of Putrescine concentration [9]: 1.01 (inactive)
fold change of Cadaverine concentration (Escherichia coli IAI1 [10]): 1.03 (inactive)
fold change of Cadaverine concentration [11]: 1.02 (inactive)
fold change of 2-Phenylethylamine concentration [12]: 0.873 (inactive)

C[CH2][Hg][S]c1ccccc1C(=O)[O-].[Na+] [Thimerosal]
growth [1]: 0.878
growth (Escherichia coli IAI1 [2]): 0.91
growth [3]: 0.707
fold change of Histamine concentration [5]: 0.531 (inactive)
fold change of Tryptamine concentration [6]: 0.986 (inactive)
fold change of Tryptamine concentration [7]: 0.487 (active)
fold change of Putrescine concentration (Escherichia coli IAI1 [8]): 0.936 (inactive)
fold change of Putrescine concentration [9]: 0.953 (inactive)
fold change of Cadaverine concentration (Escherichia coli IAI1 [10]): 0.896 (inactive)
fold change of Cadaverine concentration [11]: 1 (inactive)
fold change of 2-Phenylethylamine concentration [12]: 0.496 (inactive)

COc1cc(OC)nc(NC(=O)NS(=O)(=O)c2ncccc2C(=O)N(C)C)n1
growth [1]: 1.19
growth (Escherichia coli IAI1 [2]): 1.03
growth [3]: 1.02
growth [4]: 1.22
fold change of Histamine concentration [5]: 0.96 (inactive)
fold change of Tryptamine concentration [6]: 0.975 (inactive)
fold change of Tryptamine concentration [7]: 1.01 (inactive)
fold change of Putrescine concentration (Escherichia coli IAI1 [8]): 0.924 (inactive)
fold change of Putrescine concentration [9]: 1.03 (inactive)
fold change of Cadaverine concentration (Escherichia coli IAI1 [10]): 1.01 (inactive)
fold change of Cadaverine concentration [11]: 1.01 (inactive)
fold change of 2-Phenylethylamine concentration [12]: 0.998 (inactive)

COP(=S)(OC)Oc1ccc(SC)c(C)c1
growth [1]: 1.1
growth (Escherichia coli IAI1 [2]): 1.09
growth [3]: 0.997
growth [4]: 0.973
fold change of Histamine concentration [5]: 0.959 (inactive)
fold change of Tryptamine concentration [6]: 1.02 (inactive)
fold change of Tryptamine concentration [7]: 1.08 (inactive)
fold change of Putrescine concentration (Escherichia coli IAI1 [8]): 0.971 (inactive)
fold change of Putrescine concentration [9]: 0.989 (inactive)
fold change of Cadaverine concentration (Escherichia coli IAI1 [10]): 0.98 (inactive)
fold change of Cadaverine concentration [11]: 1.04 (inactive)
fold change of 2-Phenylethylamine concentration [12]: 1.12 (inactive)

COc1ccc(Cc2nccc3cc(OC)c(OC)cc23)cc1OC [Papaverine hydrochloride]
growth [1]: 1.17
growth (Escherichia coli IAI1 [2]): 1.02
growth [3]: 1.08
growth [4]: 0.848
fold change of Histamine concentration [5]: 0.961 (inactive)
fold change of Tryptamine concentration [6]: 1 (inactive)
fold change of Tryptamine concentration [7]: 0.99 (inactive)
fold change of Putrescine concentration (Escherichia coli IAI1 [8]): 0.964 (inactive)
fold change of Putrescine concentration [9]: 0.992 (inactive)
fold change of Cadaverine concentration (Escherichia coli IAI1 [10]): 1.22 (inactive)
fold change of Cadaverine concentration [11]: 1.02 (inactive)
fold change of 2-Phenylethylamine concentration [12]: 1.06 (inactive)

CN1C(=O)CCS(=O)(=O)C1c1ccc(Cl)cc1 (stereo not drawn) [Chlormezanone]
growth [1]: 1.13
growth (Escherichia coli IAI1 [2]): 0.97
growth [3]: 1.02
growth [4]: 0.846
fold change of Histamine concentration [5]: 1 (inactive)
fold change of Tryptamine concentration [6]: 0.944 (inactive)
fold change of Tryptamine concentration [7]: 1.05 (inactive)
fold change of Putrescine concentration (Escherichia coli IAI1 [8]): 0.986 (inactive)
fold change of Putrescine concentration [9]: 1.01 (inactive)
fold change of Cadaverine concentration (Escherichia coli IAI1 [10]): 0.984 (inactive)
fold change of Cadaverine concentration [11]: 1.01 (inactive)
fold change of 2-Phenylethylamine concentration [12]: 1.06 (inactive)

COc1ccc(CCN2CCC(Nc3nc4ccccc4n3Cc3ccc(F)cc3)CC2)cc1 [Astemizole]
growth [1]: 1.26
growth (Escherichia coli IAI1 [2]): 1.02
growth [3]: 1.01
fold change of Histamine concentration [5]: 0.968 (inactive)
fold change of Tryptamine concentration [6]: 1.02 (inactive)
fold change of Tryptamine concentration [7]: 0.838 (inactive)
fold change of Putrescine concentration (Escherichia coli IAI1 [8]): 1.01 (inactive)
fold change of Putrescine concentration [9]: 0.988 (inactive)
fold change of Cadaverine concentration (Escherichia coli IAI1 [10]): 1.05 (inactive)
fold change of Cadaverine concentration [11]: 0.994 (inactive)
fold change of 2-Phenylethylamine concentration [12]: 0.796 (inactive)

CN1CCN(C(=O)OC2c3nccnc3C(=O)N2c2ccc(Cl)cn2)CC1 (stereo not drawn) [Zopiclone]
growth [1]: 1.13
growth (Escherichia coli IAI1 [2]): 0.987
growth [3]: 0.952
growth [4]: 0.842
fold change of Histamine concentration [5]: 1.03 (inactive)
fold change of Tryptamine concentration [6]: 1.02 (inactive)
fold change of Tryptamine concentration [7]: 0.989 (inactive)
fold change of Putrescine concentration (Escherichia coli IAI1 [8]): 0.98 (inactive)
fold change of Putrescine concentration [9]: 1.02 (inactive)
fold change of Cadaverine concentration (Escherichia coli IAI1 [10]): 0.979 (inactive)
fold change of Cadaverine concentration [11]: 0.99 (inactive)
fold change of 2-Phenylethylamine concentration [12]: 0.988 (inactive)

NC(=O)OCCCc1ccccc1 [Phenprobamate]
growth [1]: 0.892
growth (Escherichia coli IAI1 [2]): 0.995
growth [3]: 0.992
growth [4]: 0.943
fold change of Histamine concentration [5]: 0.97 (inactive)
fold change of Tryptamine concentration [6]: 0.987 (inactive)
fold change of Tryptamine concentration [7]: 0.96 (inactive)
fold change of Putrescine concentration (Escherichia coli IAI1 [8]): 1.34 (inactive)
fold change of Putrescine concentration [9]: 0.99 (inactive)
fold change of Cadaverine concentration (Escherichia coli IAI1 [10]): 0.952 (inactive)
fold change of Cadaverine concentration [11]: 0.984 (inactive)
fold change of 2-Phenylethylamine concentration [12]: 0.943 (inactive)

c1ccc2c(c1)OCC(C1=NCCN1)O2 (stereo not drawn) [Idazoxan hydrochloride]
growth [1]: 1.09
growth (Escherichia coli IAI1 [2]): 1.01
growth [3]: 1.01
growth [4]: 0.978
fold change of Histamine concentration [5]: 1 (inactive)
fold change of Tryptamine concentration [6]: 0.976 (inactive)
fold change of Tryptamine concentration [7]: 0.832 (inactive)
fold change of Putrescine concentration (Escherichia coli IAI1 [8]): 1.1 (inactive)
fold change of Putrescine concentration [9]: 0.998 (inactive)
fold change of Cadaverine concentration (Escherichia coli IAI1 [10]): 0.996 (inactive)
fold change of Cadaverine concentration [11]: 0.996 (inactive)
fold change of 2-Phenylethylamine concentration [12]: 0.785 (inactive)

CN/C(=N\[N+](=O)[O-])NCc1cnc(Cl)s1
growth [1]: 0.943
growth (Escherichia coli IAI1 [2]): 0.968
growth [3]: 0.989
growth [4]: 0.944
fold change of Histamine concentration [5]: 1.01 (inactive)
fold change of Tryptamine concentration [6]: 0.953 (inactive)
fold change of Tryptamine concentration [7]: 0.989 (inactive)
fold change of Putrescine concentration (Escherichia coli IAI1 [8]): 0.98 (inactive)
fold change of Putrescine concentration [9]: 1 (inactive)
fold change of Cadaverine concentration (Escherichia coli IAI1 [10]): 1.07 (inactive)
fold change of Cadaverine concentration [11]: 0.994 (inactive)
fold change of 2-Phenylethylamine concentration [12]: 1 (inactive)
